34 molecules from ChEMBL document CHEMBL4513141, “CO-ADD screening of NIH (USA) - Clinical Collection” (2021) can be followed below.

Potency and affinity values are given separately.

The first assay concerns Klebsiella pneumoniae. The conditions noted are these: Concentration 20 uM; ASSAY_TEST Inhibition of Bacterial Growth; detection method Absorption (OD600); MEDIA CAMHB; plate type 384well; NBS; CORNING #3640; time 18 hr.
On to `O=C(O)CCCc1ccc(N(CCCl)CCCl)cc1` [CHLORAMBUCIL], for which the Inhibition – broadly, the change of the read-out against control, counted positive when it falls – is given as 9.18%.
As for `CN1CCN(C2=Nc3cc(Cl)ccc3Nc3ccccc32)CC1` [CLOZAPINE], the Inhibition is on record as 8.37%.
On to `CN1[C@@H]2CC[C@H]1CC(OC(=O)C(CO)c1ccccc1)C2` (stereo partly drawn), for which the Inhibition is recorded as 9.61%.
For the molecule `CN1CCN(C(=O)O[C@H]2c3nccnc3C(=O)N2c2ccc(Cl)cn2)CC1` [ESZOPICLONE], the Inhibition is on record as -5.59%.
On to `NS(=O)(=O)c1cc(C2(O)NC(=O)c3ccccc32)ccc1Cl` (stereo not drawn) [CHLORTHALIDONE], for which the Inhibition stood at 4.57%.
On to `O=C(O)C(Cl)Cl` [DICHLOROACETIC ACID], for which the Inhibition is reported as 10.68%.
As for `CN/C(=N\CCSCc1nc[nH]c1C)NC#N` [CIMETIDINE], the Inhibition came out at 3.14%.
With `C[C@H](CCC(=O)O)[C@H]1CC[C@H]2[C@@H]3C(=O)C[C@@H]4CC(=O)CC[C@]4(C)[C@H]3CC(=O)[C@]12C` [DEHYDROCHOLIC ACID], the Inhibition came out at 5.88%.
`CCOC(=O)c1ncn2c1CN(C)C(=O)c1cc(F)ccc1-2` [FLUMAZENIL]: the Inhibition is -2%.
Consider `Cc1ccnc2c1NC(=O)c1cccnc1N2C1CC1` [NEVIRAPINE], for which the Inhibition was determined as 10.08%.
Turning to `CCOC(=O)c1cncn1[C@H](C)c1ccccc1` [ETOMIDATE], the Inhibition is 12.64%.
Turning to `Cl.FC(F)(F)c1cccc(N2CCNCC2)c1` [N- (3-TRIFLUOROMETHYLPHENYL)PIPERAZINE HYDROCHLORIDE (TFMPP)], the Inhibition came out at 6.51%.
`COc1ccc2[nH]cc(C3=CCNCC3)c2c1.COc1ccc2[nH]cc(C3=CCNCC3)c2c1.O=C(O)CCC(=O)O`: the Inhibition is reported as 15.57%.
Consider `CC(C)C(=O)Nc1ccc([N+](=O)[O-])c(C(F)(F)F)c1` [FLUTAMIDE], for which the Inhibition was 13.37%.
Still for that read-out and setting: under `C#CCN(C)[C@H](C)Cc1ccccc1.Cl` [SELEGILINE HYDROCHLORIDE] stands 8.65%; under `CCN(C(C)=O)c1cccc(-c2ccnc3c(C#N)cnn23)c1` [ZALEPLON], 6.53%.
For `CCN(CC)CCOC(=O)C(O)(c1ccccc1)c1ccccc1.Cl`, the Inhibition stood at 9.09%.
With `COc1ccc(C(CN(C)C)C2(O)CCCCC2)cc1.Cl` (stereo not drawn) [VENLAFAXINE HYDROCHLORIDE], the Inhibition came to 15.76%.
Same read-out and setting: under `COC(=O)C1=C(C)NC(C)=C(C(=O)OC)C1c1ccccc1[N+](=O)[O-]` [NIFEDIPINE] stands 22.28%; under `CN1C(=O)COc2c(C(=O)NC3CN4CCC3CC4)cc(Cl)cc21.Cl` (stereo not drawn), 10.75%; under `O.O=P1(N(CCCl)CCCl)NCCCO1` (stereo not drawn) [CYCLOPHOSPHAMIDE], 7.22%.
Consider `O=C1Nc2ccc(Cl)cc2C(c2ccccc2Cl)=NC1O` (stereo not drawn) [LORAZEPAM], for which the Inhibition is on record as -5.27%.
Turning to `CCCN1C[C@H](CSC)C[C@@H]2c3cccc4[nH]cc(c34)C[C@H]21.CS(=O)(=O)O` [PERGOLIDE MESYLATE], the Inhibition turned out to be 13.95%.
With `C=C1C[C@@H]2[C@H](CC[C@]3(C)C(=O)CC[C@@H]23)[C@@]2(C)C=CC(=O)C=C12` [EXEMESTANE], the Inhibition is given as 6.02%.
On to `O=C1CN=C(c2ccccc2)c2cc([N+](=O)[O-])ccc2N1` [NITRAZEPAM], for which the Inhibition is on record as 13.18%.
The same measure, in the same setting: for `COC(=O)N1CCN(C(=O)Cc2ccc(Cl)c(Cl)c2)C(CN2CCCC2)C1.O=C(O)/C=C/C(=O)O` (stereo not drawn) the value was 6.19%.
As to `C[C@]12CCC(=O)C=C1CC[C@@H]1[C@@H]2CC[C@@]2(C)[C@H]1CC[C@]2(C)O` [METHYLTESTOSTERONE], the Inhibition turned out to be 12.33%.
Regarding `CS(=O)(=O)O.O=C(O[C@@H]1C[C@@H]2C[C@H]3C[C@H](C1)N2CC3=O)c1c[nH]c2ccccc12`, the Inhibition turned out to be 8.46%.
Still for that read-out and setting: for `Cl.NCC(O)c1ccc(O)c(O)c1` (stereo not drawn) the value was 15.27%; for `Brc1c(NC2=NCCN2)ccc2nccnc12` [BRIMONIDINE], 7.83%; for `C[N+]1(C)CCC(OC(=O)C(O)(c2ccccc2)C2CCCC2)C1.[Br-]` (stereo not drawn) [GLYCOPYRRONIUM BROMIDE], 13.34%.
On the same count and under the same terms, under `COc1ccc(CCN)cc1OC` stands 8.69%.
`CC(C)NCC(O)c1ccc(O)c(O)c1.Cl` (stereo not drawn) [ISOPROTERENOL HYDROCHLORIDE]: the Inhibition is reported as 6.57%.
Still for that read-out and setting: under `COc1cc(N)c(Cl)cc1C(=O)NC1CN2CCC1CC2.Cl.O` (stereo not drawn) [ZACOPRIDE HYDROCHLORIDE] stands -4%.

The next assay deals with Candida albicans. The conditions noted are these: 20 µM.
Consider `O=C(O)CCCc1ccc(N(CCCl)CCCl)cc1` [CHLORAMBUCIL], for which the Inhibition was 2.65%.
`CN1CCN(C2=Nc3cc(Cl)ccc3Nc3ccccc32)CC1` [CLOZAPINE]: the Inhibition came to 0.59%.
As to `CN1[C@@H]2CC[C@H]1CC(OC(=O)C(CO)c1ccccc1)C2` (stereo partly drawn), the Inhibition came to 0.86%.
On the same count and under the same terms, under `CN1CCN(C(=O)O[C@H]2c3nccnc3C(=O)N2c2ccc(Cl)cn2)CC1` [ESZOPICLONE] stands 0.3%; under `NS(=O)(=O)c1cc(C2(O)NC(=O)c3ccccc32)ccc1Cl` (stereo not drawn) [CHLORTHALIDONE], 3.92%; under `O=C(O)C(Cl)Cl` [DICHLOROACETIC ACID], 2.59%.
For the molecule `CN/C(=N\CCSCc1nc[nH]c1C)NC#N` [CIMETIDINE], the Inhibition came out at 3.16%.
As to `C[C@H](CCC(=O)O)[C@H]1CC[C@H]2[C@@H]3C(=O)C[C@@H]4CC(=O)CC[C@]4(C)[C@H]3CC(=O)[C@]12C` [DEHYDROCHOLIC ACID], the Inhibition is 3.92%.
On to `CCOC(=O)c1ncn2c1CN(C)C(=O)c1cc(F)ccc1-2` [FLUMAZENIL], for which the Inhibition came to 0.3%.
On the same count and under the same terms, under `Cc1ccnc2c1NC(=O)c1cccnc1N2C1CC1` [NEVIRAPINE] stands 2.39%; under `CCOC(=O)c1cncn1[C@H](C)c1ccccc1` [ETOMIDATE], 0.03%.
In the case of `Cl.FC(F)(F)c1cccc(N2CCNCC2)c1` [N- (3-TRIFLUOROMETHYLPHENYL)PIPERAZINE HYDROCHLORIDE (TFMPP)], the Inhibition was found to be 4.36%.
For `COc1ccc2[nH]cc(C3=CCNCC3)c2c1.COc1ccc2[nH]cc(C3=CCNCC3)c2c1.O=C(O)CCC(=O)O`, the Inhibition was 3.46%.
`CC(C)C(=O)Nc1ccc([N+](=O)[O-])c(C(F)(F)F)c1` [FLUTAMIDE]: the Inhibition turned out to be 3.45%.
For `C#CCN(C)[C@H](C)Cc1ccccc1.Cl` [SELEGILINE HYDROCHLORIDE], the Inhibition is 4.68%.
On to `CCN(C(C)=O)c1cccc(-c2ccnc3c(C#N)cnn23)c1` [ZALEPLON], for which the Inhibition was -0.36%.
Still for that read-out and setting: for `CCN(CC)CCOC(=O)C(O)(c1ccccc1)c1ccccc1.Cl` the value was 3.32%; for `COc1ccc(C(CN(C)C)C2(O)CCCCC2)cc1.Cl` (stereo not drawn) [VENLAFAXINE HYDROCHLORIDE], 3.64%; for `COC(=O)C1=C(C)NC(C)=C(C(=O)OC)C1c1ccccc1[N+](=O)[O-]` [NIFEDIPINE], 4.72%.
On to `CN1C(=O)COc2c(C(=O)NC3CN4CCC3CC4)cc(Cl)cc21.Cl` (stereo not drawn), for which the Inhibition amounted to 2.68%.
For `O.O=P1(N(CCCl)CCCl)NCCCO1` (stereo not drawn) [CYCLOPHOSPHAMIDE], the Inhibition amounted to 0.13%.
Take `O=C1Nc2ccc(Cl)cc2C(c2ccccc2Cl)=NC1O` (stereo not drawn) [LORAZEPAM]: the Inhibition came out at 5.15%.
Turning to `CCCN1C[C@H](CSC)C[C@@H]2c3cccc4[nH]cc(c34)C[C@H]21.CS(=O)(=O)O` [PERGOLIDE MESYLATE], the Inhibition turned out to be 2.85%.
As for `C=C1C[C@@H]2[C@H](CC[C@]3(C)C(=O)CC[C@@H]23)[C@@]2(C)C=CC(=O)C=C12` [EXEMESTANE], the Inhibition was 5.81%.
As to `O=C1CN=C(c2ccccc2)c2cc([N+](=O)[O-])ccc2N1` [NITRAZEPAM], the Inhibition is 3.29%.
Turning to `COC(=O)N1CCN(C(=O)Cc2ccc(Cl)c(Cl)c2)C(CN2CCCC2)C1.O=C(O)/C=C/C(=O)O` (stereo not drawn), the Inhibition came to 2.42%.
Turning to `C[C@]12CCC(=O)C=C1CC[C@@H]1[C@@H]2CC[C@@]2(C)[C@H]1CC[C@]2(C)O` [METHYLTESTOSTERONE], the Inhibition was 4.22%.
Consider `CS(=O)(=O)O.O=C(O[C@@H]1C[C@@H]2C[C@H]3C[C@H](C1)N2CC3=O)c1c[nH]c2ccccc12`, for which the Inhibition came to 2.39%.
`Cl.NCC(O)c1ccc(O)c(O)c1` (stereo not drawn): the Inhibition is 4.08%.
The same measure, in the same setting: for `Brc1c(NC2=NCCN2)ccc2nccnc12` [BRIMONIDINE] the value was 3.99%; for `C[N+]1(C)CCC(OC(=O)C(O)(c2ccccc2)C2CCCC2)C1.[Br-]` (stereo not drawn) [GLYCOPYRRONIUM BROMIDE], 3.65%.
For `COc1ccc(CCN)cc1OC`, the Inhibition came to 2.72%.
As for `CC(C)NCC(O)c1ccc(O)c(O)c1.Cl` (stereo not drawn) [ISOPROTERENOL HYDROCHLORIDE], the Inhibition amounted to 2.42%.
Regarding `COc1cc(N)c(Cl)cc1C(=O)NC1CN2CCC1CC2.Cl.O` (stereo not drawn) [ZACOPRIDE HYDROCHLORIDE], the Inhibition came out at 5.47%.
